Screening results as filed in PubChem.
DT40 TDP1 no CPT: qHTS for Inhibitors of human tyrosyl-DNA phosphodiesterase 1 (TDP1): qHTS in cells in absence of CPT | DT40 Tdp1-/- hTDP1 cells, no CPT, ATP luminescence, 48 h | Potency, µM (top dose mostly 46.2 µM), without a hit: top-dose activity change, negative = growth inhibition, most hits filed as inhibitors | 420,000 compounds, 15% hits | AID 686978, 2013; also: potency is read from the fitted curve at half-maximal effect; % is scaled to controls: 0 for no effect and ±100 for the full control effect; nearly all actives have a fitted effect of over 55% in size
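A cellular qHTS used chicken DT40 cells lacking endogenous Tdp1 but carrying stably transfected human TDP1. Compounds were applied without camptothecin, and cell growth kinetics were judged by ATP-dependent luminescence after ≥48 hr.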
ClpP mod: qHTS Assay for Activators of ClpP; purified B. subtilis ClpP, FRET peptide cleavage, 20 min; Potency, µM (doses to about 57.5 µM), without a hit: at the top dose activity change, negative = active; 340,000 compounds, 1.9% hits; AID 651965, 2013; active = well fitted falling curve with a large enough effect; inconclusive = small, poorly fitted or top-dose-only effect; inactive = no such curve, though single readings can be large or run the other way; also: potency is read from the fitted curve at half-maximal effect; the source files actives as falling curves though it sought activators and does not explain the sign; nearly all actives have a fitted effect of over 65% in size
Target sequence (P80244 whole entry, looked up): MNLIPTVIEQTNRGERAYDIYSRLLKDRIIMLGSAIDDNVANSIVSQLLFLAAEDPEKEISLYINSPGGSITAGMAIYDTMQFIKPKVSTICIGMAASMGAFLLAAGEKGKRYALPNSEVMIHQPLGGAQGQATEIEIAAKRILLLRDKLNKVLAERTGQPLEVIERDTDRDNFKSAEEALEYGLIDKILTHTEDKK
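Purified B. subtilis ClpP, 10 microg/mL final in Tris/HCl pH8 with KCl, BSA, glycerol and Tween-20, cleaved an Abz/nitrotyrosine-quenched decapeptide. Fluorescence (ex 320, em 430) was read at 0 and 20 min at room temperature. Delta was normalized to 5.8 microM ADEP and DMSO/no-enzyme controls.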
DRD3 antagonist: qHTS of D3 Dopamine Receptor Antagonist: qHTS; AID 652054, 2013; max response, negative = inhibition, %; 360,000 compounds, 2.5% hits; D3R cells, DiscoveRx beta-arrestin luminescence, antagonist mode; hits give low values; D(3) dopamine receptor (Homo sapiens), P35462; in the data active = max response below about -50%; inconclusive = no clear call, values can overlap the other calls; also: % is scaled to controls: 0 for no effect and ±100 for the full control effect
Target sequence (P35462 whole entry, looked up): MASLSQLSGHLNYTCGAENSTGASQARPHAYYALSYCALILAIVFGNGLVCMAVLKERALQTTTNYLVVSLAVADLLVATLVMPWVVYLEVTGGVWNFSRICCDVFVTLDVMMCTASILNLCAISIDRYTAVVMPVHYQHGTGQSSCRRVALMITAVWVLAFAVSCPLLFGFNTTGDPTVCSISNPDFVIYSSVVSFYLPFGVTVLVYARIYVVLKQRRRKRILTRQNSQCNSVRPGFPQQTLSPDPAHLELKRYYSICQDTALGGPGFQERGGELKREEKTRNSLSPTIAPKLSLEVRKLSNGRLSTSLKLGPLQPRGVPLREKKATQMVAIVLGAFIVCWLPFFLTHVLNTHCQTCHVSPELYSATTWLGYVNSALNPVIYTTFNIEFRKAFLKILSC
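Cells expressing the human receptor were seeded at 1500 cells/well, incubated overnight at 37 degrees C in 5% CO2, then exposed to library compounds with dopamine controls for 90 minutes at 37 degrees C before luminescent detection.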
IL-1B inflam inh: qHTS for Inhibitors of Inflammasome Signaling: IL-1-beta AlphaLISA Primary Screen; THP-1 LPS/ATP IL-1B secretion, AlphaLISA, 16 h; hits give low values; activity change, % at 57.5 µM; 360,000 compounds, 4.7% hits; in the data active = activity change below about -50%; inconclusive = mostly about -30% to -49%; also: % is scaled to controls: 0 for no effect and ±100 for the full control effect
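Secreted IL-1B measured by AlphaLISA bead assay after 16 h compound exposure of THP-1 cells; compounds (final up to 57.5 uM) added 1 h before LPS (250 ng/mL) and ATP (1.25 mM) stimulation; lower signal means less secretion.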
DRD3 agonist: qHTS of D3 Dopamine Receptor Agonist: qHTS; D(3) dopamine receptor (Homo sapiens), P35462; D3R DiscoveRx beta-arrestin cells, luminescence, 90 min; max activation, %; 410,000 compounds, 0.58% hits; in the data active = max activation above about 30%; also: 0% is about no effect
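Agonist mode: compounds and dopamine controls were applied to plated cells for 90 min at 37 degrees C after an overnight attachment at 1500 cells/well. Luminescent read-out followed 30 - 60 minutes at room temperature with DiscoveRx detection reagent.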
DT40 TDP1 CPT: qHTS for Inhibitors of human tyrosyl-DNA phosphodiesterase 1 (TDP1): qHTS in cells in presence of CPT; chicken DT40 Tdp1-/-;hTDP1 cells + 20 nM CPT, ATP luminescence, 48 h; Potency, µM (series often up to 46.2 µM), for inactives: top-dose activity change, negative = growth inhibition, most hits filed as inhibitors; 420,000 compounds, 12% hits; AID 686979, 2013; also: potency is read from the fitted curve at half-maximal effect; % is scaled to controls: 0 for no effect and ±100 for the full control effect; nearly all actives have a fitted effect of over 55% in size
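Cell growth measured by CellTiter-Glo luminescence after a minimum 48 h, 37 C compound exposure with 20 nM CPT in Tdp1-knockout DT40 cells stably expressing hTDP1, seeded 400/well; qHTS titration format.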
Active calls of the source: *; ? = inconclusive; . = no result given; [ ] = dose if it differs, or a comment. Only some compounds are listed: those with a hit (about 21% of all), similar ones and a draw of the others. Unless noted, calls follow the shape of the dose curve; as a rule, active = well fitted inhibition curve with a large enough effect; inconclusive = small, poorly fitted or top-dose-only effect; inactive = flat fitted curve, though single readings scatter.

SMILES	DT40 TDP1 no CPT	ClpP mod	DRD3 antagonist	IL-1B inflam inh	DRD3 agonist	DT40 TDP1 CPT
Cc1ccc(S(=O)(=O)N2CCOCC2)cc1C(=O)c1nccn1C	-5%	.	9	5	2	7%
Cc1ccccc1NC(=O)C1CCCN(S(=O)(=O)c2cccc3cccnc23)C1 (stereo unspecified)	?	0%	17	18	0	?
CCc1ccccc1NC(=O)c1cc(S(=O)(=O)NC2CCCC2)ccc1F	21µM*	-1%	.	.	-9	?
COC(CNC(=O)c1ccc2c3c(onc13)-c1ccccc1C2=O)OC	3.3µM*	.	1	-97*	1	2.9µM*
CCOc1ccc(NCc2nc3ccccc3n2CCOc2ccc(C)cc2)cc1	8.2µM*	-3%	.	.	5	6.5µM*
COc1ccc(-c2c(C)nn3c(C(F)(F)F)cc(-c4ccc(Br)cc4)nc23)cc1	-2%	-2%	.	.	7	2%
COC1C(CO)OC(n2c3c(Cl)cccc3c3c4c(c5c6cccc(Cl)c6[nH]c5c32)C(=O)NC4=O)C(O)C1O (stereo unspecified)	2.6µM*	0%	-19	-63*	-11	0.52µM*
CCOc1ccc2nc(NC(=O)c3nc(SCc4ccccc4C)ncc3Cl)sc2c1	2.9µM*	-3%	.	.	-13	13µM*
O=C(c1ccco1)N1CCN(C(=O)c2cc(-c3ccncc3)nc3ccc(Br)cc23)CC1	9.2µM*	-1%	-7	0	3	21µM*
COc1cc2cnc(-c3ccsc3)cc2cc1OC	?	5%	-27	-3	3	?
CCOC(=O)N1CCN(Cc2nc3cc(NC(=O)c4ccco4)ccc3n2C)CC1	-1%	-1%	-3	9	1	-1%
Cc1ccccc1OC1CCN(C(=O)C2CCC(=O)N(C3CCCC3)C2)CC1 (stereo unspecified)	15µM*	-1%	-9	36	1	?
C=CC(C)(C)c1[nH]c2ccccc2c1C1=C(O)C(=O)C(c2c[nH]c3c(CC=C(C)C)cccc23)=C(O)C1=O	13µM*	.	.	.	.	13µM*
COc1ccc(NS(=O)(=O)c2cccc(C(=O)NCCCn3ccnc3)c2)cc1	0%	-1%	12	3	-5	6%
COc1ccc(C(=O)Nc2ccc3nc(N4CCN(C)CC4)cc(C)c3c2)c(OC)c1	?	-2%	-2	-86*	-21	?
OC(CNCc1ccc(Cl)cc1)(c1ccccc1)c1ccc(F)cc1 (stereo unspecified)	23µM*	.	-11	-67*	-11	?
CCN(CCCNC(=O)c1ccc(Sc2ccc(Cl)cc2)c(NC(C)=O)c1)c1ccccc1	23µM*	-11%	.	.	-6	?
CC(=O)Oc1cccc2c1C(=O)C1CC=CC(OC(C)=O)C1C2=O (stereo unspecified)	23µM*	1%	?	-23	-20	?
CCOC(=O)C(c1ccccc1)C(Nc1ccccc1)c1ccccn1 (stereo unspecified)	?	-1%	4	22	3	?
CNC(=O)c1ccc(-c2sc3nc(N4CCOCC4)c4c(c3c2N)CC(C)(C)OC4)o1	18µM*	?	42	129	0	21µM*
CC(C)=NOc1nc(N2CCOCC2)nc(N2CCOCC2)n1	-5%	-7%	8	16	11	7%
COc1cc(O)c(CCC(=O)c2cc(OC)c(OC)c(OC)c2)c(OC)c1	15µM*	-6%	22	9	12	21µM*
CCCn1c(N)c(N2CCCCC2)c(=O)n(CC(=O)Nc2cccc(S(=O)(=O)N(C)C)c2)c1=O	16%	0%	8	-2	-6	-28%
Nc1c(C(=O)Nc2ccccc2)sc2nc3c(c(-c4ccco4)c12)CCC3	9.2µM*	-3%	-60*	-25	7	8.2µM*
O=C(NCc1ccccc1)C1=C[C@@H](c2csc3ccccc23)C[C@@H](OCCCCO)O1	1.6µM*	-3%	1	-12	0	1.6µM*
SMILES	DT40 TDP1 no CPT	ClpP mod	DRD3 antagonist	IL-1B inflam inh	DRD3 agonist	DT40 TDP1 CPT
Cc1cc(-n2c(C)cc(C(=O)CSc3nncn3C)c2C)no1	?	.	-8	20	-15	?
COc1cc(-c2nc3c[n+](CC(=O)c4ccccc4)ccc3n2C)cc(OC)c1OC	-2%	0%	9	5	4	4%
NC(=O)C1=C[C@H](c2ccc(Br)cc2)C[C@H](OCc2ccc(CO)cc2)O1	21µM*	1%	-8	-13	-2	13µM*
CC(=O)Nc1ccccc1-c1nc2ccccc2n(CC(=O)c2ccc(Br)cc2)c1=O	?	-5%	.	.	-13	?
COc1ccc(C(=O)NC2CCCCC2)cc1S(=O)(=O)N1CCCC1	-25%	-4%	16	0	2	-17%
CN(Cc1ccccc1)C(=O)c1ccc(NC(=O)Cc2ccc(NC(=O)C3CCCN(C(=O)C4CCC4)C3)cc2)cc1 (stereo unspecified)	?	-2%	6	40	-12	-4%
CCN(c1ccccc1)S(=O)(=O)c1ccc(NC(=O)c2cc(=O)c3c(C)cc(C)cc3o2)cc1	-17%	1%	.	.	14	2%
Cc1ccc(S(=O)(=O)Nc2cc3c4c(c2)CCC(=O)N4CCC3)cc1	21µM*	.	1	60	11	?
COC(=O)c1cc(C(=O)NCCN2C(=O)S/C(=C\c3cccs3)C2=O)cc([N+](=O)[O-])c1	?	-9%	69	-12	3	?
COc1ccccc1C(=O)N[C@@H]1c2ccccc2C2(CCN(Cc3cccnc3)CC2)[C@H]1O	?	.	.	.	.	6%[9.04 µM]
CCOc1ccccc1NC(=O)Cn1c(=O)n(Cc2nc(C)no2)c(=O)c2ccccc21	-19%	59%	.	.	-5	-10%
COc1ccc(OC)c(NC(=O)c2c(NCc3cccs3)sc3c2CCCCC3)c1	?	-7%	.	.	-18	23µM*
COc1cc(OC)cc(-n2nnc(-c3nc(-c4ccccc4Cl)no3)c2N)c1	?	-4%	.	.	-2	?
CCN(CC)C(=O)C1CCN(S(=O)(=O)c2ccc3c(c2)CCCN3C(=O)C2CCC2)CC1	?	-1%	2	43	1	7.3µM*
